The values that follow come from PubChem BioAssay AID588689 (Southern Research Specialized Biocontainment Screening …, 2011).

The target of this assay is Genome polyprotein (Dengue virus type 2 (strain 16681-PDK53)) (UniProt P29991). Put plainly: Dengue-2 NS5 methyltransferase inhibitors, primary screen, biochemical, confirmation dose response (AID 588689). To be noted: Dengue-2 NS5 methyltransferase capping enzyme assay, at 25 µM, stronger effect = higher value.

The campaign covered roughly 340,000 compounds. About 1,000 (0.29%) were called active. No stated cut-off is given here; in the data, inconclusive means inhibition above about 29% without an active follow-up result; inactive means below that. These entries were drawn from the full list. Potency and affinity values are given separately.

Sequence of Genome polyprotein (Dengue virus type 2 (strain 16681-PDK53)) (P29991 whole entry, looked up): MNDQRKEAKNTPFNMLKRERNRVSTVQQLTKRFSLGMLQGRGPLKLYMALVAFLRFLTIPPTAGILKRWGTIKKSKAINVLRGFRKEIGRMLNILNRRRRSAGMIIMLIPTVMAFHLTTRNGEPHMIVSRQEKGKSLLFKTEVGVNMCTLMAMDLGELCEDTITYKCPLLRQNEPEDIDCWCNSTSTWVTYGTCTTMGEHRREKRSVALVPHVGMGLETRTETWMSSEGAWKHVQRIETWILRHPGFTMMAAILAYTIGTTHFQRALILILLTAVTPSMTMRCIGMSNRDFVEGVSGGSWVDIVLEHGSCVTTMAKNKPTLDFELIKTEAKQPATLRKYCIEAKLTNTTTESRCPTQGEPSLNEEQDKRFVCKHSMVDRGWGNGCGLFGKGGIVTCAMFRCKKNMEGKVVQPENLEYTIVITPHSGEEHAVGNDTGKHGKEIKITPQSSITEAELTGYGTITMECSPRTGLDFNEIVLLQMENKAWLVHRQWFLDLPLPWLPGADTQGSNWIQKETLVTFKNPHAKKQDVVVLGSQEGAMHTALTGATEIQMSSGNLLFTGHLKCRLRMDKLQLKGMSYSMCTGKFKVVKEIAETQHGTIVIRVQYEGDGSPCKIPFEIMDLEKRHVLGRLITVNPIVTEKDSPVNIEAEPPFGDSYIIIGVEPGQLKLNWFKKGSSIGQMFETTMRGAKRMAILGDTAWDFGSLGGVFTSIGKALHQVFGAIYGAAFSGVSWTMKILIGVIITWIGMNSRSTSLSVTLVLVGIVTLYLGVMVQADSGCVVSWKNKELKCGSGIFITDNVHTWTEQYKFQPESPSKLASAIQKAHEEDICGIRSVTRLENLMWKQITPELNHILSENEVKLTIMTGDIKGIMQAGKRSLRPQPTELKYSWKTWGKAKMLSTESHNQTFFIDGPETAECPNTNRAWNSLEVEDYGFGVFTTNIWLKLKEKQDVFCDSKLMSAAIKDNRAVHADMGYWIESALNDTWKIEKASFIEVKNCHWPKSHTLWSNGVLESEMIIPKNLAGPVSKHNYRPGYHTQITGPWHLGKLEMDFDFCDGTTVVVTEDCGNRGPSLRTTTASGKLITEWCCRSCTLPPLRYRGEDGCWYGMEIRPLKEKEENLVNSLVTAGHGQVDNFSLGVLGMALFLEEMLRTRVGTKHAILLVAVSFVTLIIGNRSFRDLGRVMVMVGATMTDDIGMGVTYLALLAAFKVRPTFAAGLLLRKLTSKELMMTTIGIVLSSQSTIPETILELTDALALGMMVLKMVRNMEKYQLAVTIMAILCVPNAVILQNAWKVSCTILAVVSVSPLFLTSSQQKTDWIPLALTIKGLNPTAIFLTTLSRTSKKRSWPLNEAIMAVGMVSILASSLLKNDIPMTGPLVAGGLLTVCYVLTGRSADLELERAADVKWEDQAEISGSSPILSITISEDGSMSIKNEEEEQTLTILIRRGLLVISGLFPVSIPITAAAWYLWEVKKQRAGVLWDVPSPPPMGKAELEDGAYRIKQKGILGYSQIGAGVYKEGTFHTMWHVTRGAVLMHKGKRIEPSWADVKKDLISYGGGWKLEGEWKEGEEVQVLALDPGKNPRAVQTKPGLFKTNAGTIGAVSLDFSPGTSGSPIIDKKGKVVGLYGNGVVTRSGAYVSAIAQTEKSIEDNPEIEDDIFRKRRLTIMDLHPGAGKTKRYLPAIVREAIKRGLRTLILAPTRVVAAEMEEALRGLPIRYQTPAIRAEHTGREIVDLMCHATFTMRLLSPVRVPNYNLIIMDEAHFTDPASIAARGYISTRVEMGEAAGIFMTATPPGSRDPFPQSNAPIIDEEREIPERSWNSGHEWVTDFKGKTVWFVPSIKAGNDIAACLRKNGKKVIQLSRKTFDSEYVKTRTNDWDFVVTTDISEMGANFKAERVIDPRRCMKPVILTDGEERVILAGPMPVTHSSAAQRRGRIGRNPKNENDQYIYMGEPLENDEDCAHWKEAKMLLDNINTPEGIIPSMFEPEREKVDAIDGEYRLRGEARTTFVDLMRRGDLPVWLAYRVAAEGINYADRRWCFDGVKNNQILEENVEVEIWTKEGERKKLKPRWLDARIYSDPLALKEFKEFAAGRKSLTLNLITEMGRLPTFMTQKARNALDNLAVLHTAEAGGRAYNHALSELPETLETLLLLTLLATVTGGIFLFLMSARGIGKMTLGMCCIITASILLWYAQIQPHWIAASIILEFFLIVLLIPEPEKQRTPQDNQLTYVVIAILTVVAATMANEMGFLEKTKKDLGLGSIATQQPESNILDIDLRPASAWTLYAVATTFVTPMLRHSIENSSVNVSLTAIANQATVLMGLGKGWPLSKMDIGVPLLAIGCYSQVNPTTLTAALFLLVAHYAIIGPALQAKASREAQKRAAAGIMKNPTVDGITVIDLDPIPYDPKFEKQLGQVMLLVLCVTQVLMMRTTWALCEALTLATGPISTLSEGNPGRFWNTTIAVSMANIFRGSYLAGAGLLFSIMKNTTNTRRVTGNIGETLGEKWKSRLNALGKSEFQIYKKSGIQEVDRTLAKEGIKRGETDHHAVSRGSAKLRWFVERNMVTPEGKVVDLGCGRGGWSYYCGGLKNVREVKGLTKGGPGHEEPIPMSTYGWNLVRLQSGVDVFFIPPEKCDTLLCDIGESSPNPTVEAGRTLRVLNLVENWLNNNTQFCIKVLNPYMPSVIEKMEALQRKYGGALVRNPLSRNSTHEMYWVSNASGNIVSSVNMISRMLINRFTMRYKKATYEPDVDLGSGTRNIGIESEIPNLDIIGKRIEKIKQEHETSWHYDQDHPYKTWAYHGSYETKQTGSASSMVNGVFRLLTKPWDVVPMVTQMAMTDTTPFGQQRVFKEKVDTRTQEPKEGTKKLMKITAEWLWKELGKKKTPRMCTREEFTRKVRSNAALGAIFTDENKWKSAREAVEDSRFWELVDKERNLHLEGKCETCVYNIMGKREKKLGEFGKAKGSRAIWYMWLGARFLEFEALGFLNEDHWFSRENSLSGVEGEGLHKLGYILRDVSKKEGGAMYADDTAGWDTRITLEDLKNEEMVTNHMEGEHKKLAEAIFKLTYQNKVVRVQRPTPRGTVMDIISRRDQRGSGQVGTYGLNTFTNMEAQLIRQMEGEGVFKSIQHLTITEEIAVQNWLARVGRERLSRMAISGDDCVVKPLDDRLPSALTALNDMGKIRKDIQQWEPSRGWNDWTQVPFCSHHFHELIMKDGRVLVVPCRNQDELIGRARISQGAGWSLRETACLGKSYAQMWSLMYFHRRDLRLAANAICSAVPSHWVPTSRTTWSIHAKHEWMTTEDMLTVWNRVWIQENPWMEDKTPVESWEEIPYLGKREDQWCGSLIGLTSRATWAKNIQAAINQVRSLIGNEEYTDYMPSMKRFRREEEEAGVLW

The term inhibition denotes the drop in the measured response relative to a control, in per cent. As to `COc1ccc(/C=C(\C#N)C(=O)OCC(=O)N2CC(C)OC(C)C2)cc1` (centres undefined), the inhibition is -2.3% (inactive).
The same measure, in the same setting: for `O=C(CCCOc1ccc(Cl)cc1Cl)N/N=C/c1ccccc1` the value was -4.44% (inactive); for `CCCCCCCC(=O)N1c2ccccc2NC(=O)C1CC(=O)Nc1ccc(C(=O)O)cc1` (centres undefined), 8.1% (inactive).
Still for that read-out and setting: for `Cc1ccccc1NS(=O)(=O)c1ccc(C(=O)N2CCCC(C(F)(F)F)C2)cc1` (centres undefined) the value was 0.73% (inactive).
Consider `COc1cc(OC)cc(C(=O)NC2CCSC2=O)c1` (centres undefined), for which the inhibition is 2.06% (inactive). Further, the inhibition (measured here: pilot screen replicate inhibition) was -3.04%.
For the compound `CCc1c(C)c2nncn2[nH]c1=O`, the inhibition was -3.9% (inactive).
The same measure, in the same setting: the result for `CCOc1ccc(NC(=O)CN(C)C(=O)C2CC(=O)N(c3ccc4c(c3)OCCO4)C2)cc1OCC` (centres undefined) reads 5.04% (inactive); that for `CC(C)Cn1c(SCC(=O)N2CC(=O)Nc3ccccc32)nc2ccccc21`, -0.64% (inactive); that for `CC(=O)OCC1CCCC2=C(C)C(=O)CCC21COC(C)=O` (centres undefined), 3.29% (inactive).
Same read-out and setting: for `Cc1ccccc1NC(=O)NC1(C(=O)N2CCOCC2)CCCCC1` the value was -3.7% (inactive).
The same measure, in the same setting: the result for `COc1ccc(CCn2c(=O)c3cccnc3n(Cc3ccc([N+](=O)[O-])cc3)c2=O)cc1OC` reads -7.08% (inactive); that for `CCS(=O)(=O)c1ccc(O)c(NC(=O)CCCC(=O)O)c1`, 12.2% (inactive); that for `CCCCCC(=O)Nc1cc(S(=O)(=O)N2CCCCC2)ccc1N1CCCCC1`, -6.48% (inactive).
As to `Cc1ccc(N2CC(C(=O)OCc3nc(N)nc(Nc4ccccc4C)n3)CC2=O)cc1` (centres undefined), the inhibition is 2.96% (inactive).
For `CCCCC/C=C/C1=CC(=O)C[C@H](c2ccc(OC)cc2)C1`, the inhibition was -0.8% (inactive).
Still for that read-out and setting: the result for `CC(C)C(NC(=O)C1CCC(C(C)(C)C)CC1)C(=O)NCCc1ccc(S(N)(=O)=O)cc1` (centres undefined) reads 9.25% (inactive); that for `O=C(/C=C/c1cccc([N+](=O)[O-])c1)NCCN1C(=O)S/C(=C\c2ccc(F)cc2)C1=O`, 5.26% (inactive); that for `O=C(O)c1cccc(CN2C(=O)S/C(=C/c3ccccc3[N+](=O)[O-])C2=O)c1`, 28.5% (inactive).
The same measure, in the same setting: for `CCCCNC(C(=O)Nc1ccc([N+](=O)[O-])cc1Br)c1ccccc1` (centres undefined) the value was 1.47% (inactive); for `COc1ccc(C(=O)N2CCC(C(=O)Nc3ccc4c(c3)OCO4)CC2)cc1`, -4.42% (inactive).
Same read-out and setting: the result for `O=C(NCc1ccc(F)cc1)C(=O)NCC1OCCN1S(=O)(=O)c1cc(F)ccc1F` (centres undefined) reads 6.59% (inactive); that for `Cc1ccc([N+](=O)[O-])cc1NC(=O)C(C)NS(=O)(=O)c1ccc(F)cc1` (centres undefined), 2.19% (inactive).
On to `COc1ccc(NC(=O)CCCc2nc3ccccc3c(=O)[nH]2)cc1Cl`, for which the inhibition is 6.22% (inactive).
Same read-out and setting: for `CCN(CC)CCCN1C=C2C(=O)C(C)(OC(=O)CCC(=O)OC)C(=O)C(Br)=C2C=C1c1ccc(OC)cc1` (centres undefined) the value was 8.8% (inactive); for `COC(=O)CCC(=O)OC1(C)C(=O)C=C2C=C(C3CC3)N(Cc3ccc(OC)cc3)C=C2C1=O` (centres undefined), 17.3% (inactive).
Same read-out and setting: for `COC(=O)CCC(=O)OC1(C)C(=O)C2=CN(CCc3c[nH]c4ccccc34)C(c3ccc(OC)cc3)=CC2=C(Br)C1=O` (centres undefined) the value was -2.45% (inactive).
Same read-out and setting: for `COC(=O)CCC(=O)OC1(C)C(=O)C=C2C=C(C3CC3)N(C3CCCC3)C=C2C1=O` (centres undefined) the value was 12.8% (inactive).
For `COC(=O)CCC(=O)OC1(C)C(=O)C=C2C=C(C3CC3)N(C3CCCCC3)C=C2C1=O` (centres undefined), the inhibition is 12.7% (inactive).
The same measure, in the same setting: for `COC(=O)CCC(=O)OC1(C)C(=O)C2=CN(Cc3ccc(OC)cc3)C(c3ccc(OC)cc3)=CC2=C(Br)C1=O` (centres undefined) the value was 17.2% (inactive).
Same read-out and setting: the result for `COC(=O)CCC(=O)OC1(C)C(=O)C=C2C=C(C3CC3)N(CC3CC3)C=C2C1=O` (centres undefined) reads 9.84% (inactive).
Still for that read-out and setting: the result for `COC(=O)CCC(=O)OC1(C)C(=O)C=C2C=C(C3CC3)N(CCCOC(C)C)C=C2C1=O` (centres undefined) reads 7.22% (inactive); that for `N#Cc1ccc(CN2CCN(C(=O)CCNS(=O)(=O)c3ccc(F)c(F)c3)CC2)cc1`, -7.08% (inactive); that for `O=C(CSc1ccc2c(c1)OCCO2)NCC1CCCO1` (centres undefined), -10.5% (inactive).
For `O=c1c(-c2ccccc2)c(O)c2c(n1-c1ccccc1)CCCC2`, the inhibition was -3.21% (inactive).
Same read-out and setting: the result for `O=C(O)c1ccc(-c2ccco2)n1Cc1ccccc1` reads 4.75% (inactive); that for `O=C(CN1CCN(Cc2ccc(F)cc2)CC1)Nc1ccccc1F`, 1.36% (inactive).
With `CCN(C(=O)CSc1nc2ccccc2c(=O)n1CCOC)C1CCS(=O)(=O)C1` (centres undefined), the inhibition is 1.48% (inactive).
Same read-out and setting: the result for `CC(C)c1cccc(-c2ccc3c(c2)S(=O)(=O)c2cccc(C(=O)NCc4ccccc4)c2C3=O)c1` reads -6.42% (inactive).
The same measure, in the same setting: for `O=C1c2ccc(-c3ccc(F)cc3OCc3ccccc3)cc2S(=O)(=O)c2cccc(C(=O)N3CCCC3)c21` the value was 8% (inactive).
The same measure, in the same setting: for `CC(C)c1cccc(-c2ccc3c(c2)S(=O)(=O)c2cccc(C(=O)NC4CCCC4)c2C3=O)c1` the value was -4.92% (inactive); for `COc1ccc(NC(=O)c2cccc3c2C(=O)c2ccc(-c4ccc(F)cc4OCc4ccccc4)cc2S3(=O)=O)cc1`, -0.7% (inactive); for `O=C(OCCN1CCCCC1)c1ccccc1Cl`, 7.44% (inactive).
Take `CN(CC(=O)Nc1cccc(F)c1)CC(=O)N1CCCCC1`: the inhibition is 6.98% (inactive).
With `COc1ccc(CN2CC(C(=O)NCCC(C)C)CC2=O)cc1` (centres undefined), the inhibition was 6.67% (inactive).
Still for that read-out and setting: the result for `CC(C)(C)C(=O)NCCCc1ccccc1` reads -0.68% (inactive); that for `COc1cc(/C=C2\C(=N)N3N=C(S(C)(=O)=O)SC3=NC2=O)ccc1OC(=O)c1ccco1`, -59.7% (inactive); that for `COc1cc(/C=C2\C(=O)NN(c3ccc(C)cc3)C2=O)cc([N+](=O)[O-])c1O`, 17.9% (inactive).
On the same count and under the same terms, for `COc1cc(/C=C2/C(=O)NN(c3ccc(Cl)cc3)C2=O)ccc1OC(=O)c1ccco1` the value was 15.2% (inactive); for `COc1cc(/C=C2\C(=O)NN(c3ccccc3)C2=O)cc([N+](=O)[O-])c1O`, 26.6% (inactive).
Consider `CCOc1cc(/C=C2/NC(=O)NC2=O)cc([N+](=O)[O-])c1O`, for which the inhibition was 22.9% (inactive).
Same read-out and setting: for `CCOc1cc(/C=C2\NC(=O)NC2=O)cc([N+](=O)[O-])c1O` the value was 71.9% (inactive); for `CCOc1cc(/C=C2/C(=O)N(c3ccccc3)N=C2C)ccc1OC(=O)c1ccco1`, 19.1% (inactive); for `COc1cc(/C=C2/C(=O)NN(c3cccc(F)c3)C2=O)ccc1OC(=O)c1ccco1`, 23% (inactive).
